Source: PubChem BioAssay (National Center for Advancing Translational Sciences (NCATS))
Hits are enriched below; roughly 18% of the tested compounds scored in any of these assays.
TDP1 block = inhibitors of human tyrosyl-DNA phosphodiesterase TDP1; Potency, µM (titrated, usually from 130 µM), hits mostly inhibitors; 350,000 compounds, 0.28% hits; recombinant TDP1, AlphaScreen DNA substrate cleavage; AID 485290; Q9NUW8; note: nearly all actives have a fitted effect of over 40% in size
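Compounds were preincubated with Tdp1 (1 nM final) for 15 min at room temperature before substrate (15 nM final) started a 5 min reaction; beads (10 ug/ml final) were then added for 10 min before AlphaScreen detection.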
PLK1 PBD inh = blocks phosphopeptide binding to human PLK1 polo-box domain; P53350; Plk1 PBD binding of FITC phosphopeptide, fluorescence polarization; Potency, µM, usual class: inhibitors; 360,000 compounds, 2.8% hits; note: series mostly up to about 57 µM; nearly all actives have a fitted effect of over 65% in size
Target sequence (P53350 whole entry, looked up, the tested form may be a part): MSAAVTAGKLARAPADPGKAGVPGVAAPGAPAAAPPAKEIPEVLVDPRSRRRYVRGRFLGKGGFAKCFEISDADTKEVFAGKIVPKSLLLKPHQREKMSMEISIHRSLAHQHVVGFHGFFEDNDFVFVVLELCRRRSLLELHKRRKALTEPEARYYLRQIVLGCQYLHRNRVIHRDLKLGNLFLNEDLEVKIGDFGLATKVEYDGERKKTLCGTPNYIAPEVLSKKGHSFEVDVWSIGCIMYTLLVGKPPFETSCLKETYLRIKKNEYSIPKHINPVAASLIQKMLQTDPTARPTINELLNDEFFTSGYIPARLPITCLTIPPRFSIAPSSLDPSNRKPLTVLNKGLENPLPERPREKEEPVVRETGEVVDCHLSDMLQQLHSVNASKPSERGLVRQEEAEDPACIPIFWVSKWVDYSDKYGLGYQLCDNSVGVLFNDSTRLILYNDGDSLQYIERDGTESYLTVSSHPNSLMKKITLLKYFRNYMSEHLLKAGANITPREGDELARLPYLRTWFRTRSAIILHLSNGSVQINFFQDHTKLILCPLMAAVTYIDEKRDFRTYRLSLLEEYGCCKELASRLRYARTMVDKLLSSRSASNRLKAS
TDP1 cell noCPT = qHTS for Inhibitors of human tyrosyl-DNA phosphodiesterase 1 (TDP1): qHTS in cells in absence of CPT; DT40 Tdp1-/- hTDP1 cells, no CPT, ATP luminescence, 48 h; Potency, µM (titrated, usually from 46.2 µM), most hits filed as inhibitors; 420,000 compounds, 15% hits; AID 686978, 2013; note: nearly all actives have a fitted effect of over 55% in size
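No-CPT arm: Tdp1-/-;hTDP1 DT40 cells (400/well) plus compounds, incubated ≥48 hr at 37 °C. Readout CellTiter-Glo luminescence.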
TDP1 cell CPT = growth inhibition of DT40 Tdp1-/-;hTDP1 cells with camptothecin (screen for TDP1 inhibitors); Potency, µM (top dose mostly 46.2 µM), hits mostly inhibitors; chicken DT40 Tdp1-/-;hTDP1 cells + 20 nM CPT, ATP luminescence, 48 h; 420,000 compounds, 12% hits; note: nearly all actives have a fitted effect of over 55% in size
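Chicken DT40 Tdp1-/- cells stably complemented with human TDP1 were seeded at 400 cells/well in medium containing 20 nM camptothecin, exposed to pin-transferred compounds, and grown at 37 °C for at least 48 hr. Viability was read as ATP luminescence.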
VDR inhibitor = blocks the human vitamin D receptor; 400,000 compounds, 0.93% hits; VDR-SRC2-3 peptide fluorescence polarization, 2 h; P11473; AID 504847; Potency, µM, usual class: inhibitors
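The screen uses fluorescence polarization to detect compounds that interfere with recruitment of the SRC2-3 coactivator peptide to VDR; plates are read after 2 h at room temperature.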
KAT2A inh = GCN5L2 (KAT2A) acetyltransferase inhibition | Q92830 | GCN5L2 HAT assay, ThioGlo1 CoA-SH fluorescence | Potency, µM (titrated, usually from 58.9 µM), actives largely listed as inhibitors | 390,000 compounds, 0.21% hits | AID 504327
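Enzyme at 20nM final was mixed with library compounds for 15 min at room temperature. Peptide H3(1-25) at 75uM, acetyl-CoA at 70uM and ThioGlo1 at 50uM were then added. Plates were read immediately and after 20 min (Ex340nm/Em540nm).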
Hits are given with their value; i = inactive; ? = inconclusive; nt = no result shown; ! = not active in a repeat; [ ] = remark or other dose. Calls come from the whole dose curve; as a rule, active = well fitted curve in the direction sought with a large enough effect; inconclusive = small, poorly fitted or top-dose-only effect, or another doubt; inactive = no such curve, though single readings can be large; an effect the other way counts as inactive or inconclusive.

SMILES	TDP1 block	PLK1 PBD inh	TDP1 cell noCPT	TDP1 cell CPT	VDR inhibitor	KAT2A inh
Cc1ccc(-c2nnc(CSc3nc4cc5c(cc4cc3C)OCO5)o2)cc1	i	i	20.6µM	?	i	i
Cn1c(=O)c2c(ncn2CC(=O)N2CCN(c3ccc(F)cc3)CC2)n(C)c1=O	i	27µM	?	?	i	i
N#Cc1ccc(/C=N/NC(=S)Nc2ccc(S(=O)(=O)N3CCOCC3)cc2)cc1	nt	i	20.6µM	?	i	i
Cc1ncoc1C(=O)N1CCCC(C(=O)Nc2cccc(-c3ccc(F)cc3)c2)C1 (centres undefined)	i	i	18µM	?	i	i
COc1ccc(C(=O)Nc2cc(C)c(O)c(-c3nc4ccccc4s3)c2)cc1OC	i	nt	nt	nt	i	i
c1coc(-c2nc3ccccn3c2Nc2ccc3c(c2)OCCO3)c1	i	nt	i	?	i	i
CCn1c(=N)c(C(=O)NC2CCCCC2)cc2c(=O)n3cc(C)ccc3nc21	nt	nt	i	i	i	i
COc1ccc(NC(=O)C2(C)Cc3c(-c4cccc(C(N)=O)c4)ccnc3O2)cn1 (centres undefined)	nt	i	2.3µM	3.7µM	nt	nt
COc1cc(-c2cc(C(=O)OCC(=O)NC3CC3)c3ccccc3n2)cc(OC)c1OC	i	i	18µM	?	i	i
Cc1nn(-c2ccccc2)c(C)c1NC(=O)COc1ccc2ccccc2c1	i	i	18µM	16µM	i	i
Cc1ccc(NC(=O)c2ccc(CNS(=O)(=O)c3ccc4c(c3)C(C)(C)C(=O)N4C)cc2)cc1	i	nt	i	i	i	i
Cc1cc(=O)[nH]c(CN2CCC(c3ccccc3)CC2)n1	i	i	i	i	i	i
CN(Cc1ccccc1)c1ccc(/C=C/c2sc3ccccc3[n+]2C)cc1	nt	nt	0.11µM	0.089µM	nt	nt
COCCN(C(=O)Nc1ccc(OC)cc1)c1nc2ccccc2s1	i	i	?	i	i	?
Cc1ccc(CNC(=O)CSc2ccsc2[N+](=O)[O-])cc1	i	i	10µM	?	i	i
CCOC(=O)c1ccc(NC(=O)c2nc(SC)ncc2Cl)cc1	nt	i	i	i	i	i
COc1cc2c(cc1OC)CN(C(=O)c1cccs1)CC2	i	?	?	i	i	i
Cc1cc(C)c(CN2CCN(C(=O)Cn3cnc4c(OCc5ccccc5)ncnc43)CC2)c(C)c1	i	i	2.6µM	8.2µM	i	i
CCOc1ccc2[nH]c3nc(SCC(=O)NCC4CCCO4)nnc3c2c1 (centres undefined)	nt	i	?	i	i	i
Cc1cccc(NC(=O)C2CCN(C(=O)c3ccccc3C)CC2)n1	i	i	i	i	i	i
CCC(=O)N1CCCc2cc(S(=O)(=O)N3CCC(C(=O)Nc4ccccc4CC)CC3)ccc21	i	nt	?	26µM	i	i
CCOc1ccccc1N1CCN(C(=O)c2c(-c3c(F)cccc3Cl)noc2C)CC1	nt	i	?	?	i	nt
COc1ncc2nc(C)c(=O)n(C)c2n1	nt	nt	i	i	i	i
COc1c(C=O)c2c(c(OC)c1OC)-c1ccc(OC)c(=O)cc1C(NC(C)=O)CC2 (centres undefined)	nt	i	0.0146µM	0.0082µM	i	nt
COc1cc(OC)cc(-c2c(-c3cccs3)c3cc(-c4ccc5c(c4)OCO5)ccc3n2C)c1	i	i	?	?	i	i
CCSc1nnc(NC(=O)C2Cc3ccccc3CN2S(=O)(=O)CC)s1 (centres undefined)	i	i	16µM	?	i	i
COc1cc(CN2CCOc3ccc(CN4CCC(Oc5cccnc5)CC4)cc3C2)ccc1F	nt	nt	21µM	?	nt	nt
O=C(c1ccc2ccccc2c1)N1CCN(c2ccc(C(F)(F)F)cn2)CC1	i	i	?	i	i	i[0.501 µM]
COc1cc(C#N)ccc1OCC(=O)Nc1cccc(S(=O)(=O)N(C)c2ccccc2)c1	nt	i	18µM	12µM	nt	nt
